Reference: the supplement of paper PMC6658780
Counter-ions that a name gives are not always drawn. ± gives the standard deviation of the averaged measurements.

test system: Klebsiella pneumoniae KPC-119; assay: percent growth inhibition of drug + antibiotic vs DMSO control; higher = more growth inhibition; settings: antibiotic (0.125x MIC): colistin; 20 µM

**Q.** NCC[C@H](O)C(=O)N[C@@H]1C[C@H](N)[C@@H](O[C@H]2O[C@H](CN)[C@@H](O)[C@H](O)[C@H]2O)[C@H](O)[C@H]1O[C@H]1O[C@H](CO)[C@@H](O)[C@H](N)[C@H]1O [Amikacin hydrate] was tested. Which percent growth inhibition did it give?
**A.** The percent growth inhibition was 92.29 ± 0.57%.

**Q.** For COC(=O)N/N=C/c1c[n+]([O-])c2ccccc2[n+]1[O-] [Carbadox], which percent growth inhibition is on record?
**A.** Its percent growth inhibition is 87.5 ± 11%.

**Q.** Which percent growth inhibition does the source give for CC1CCc2cc(F)cc3c(=O)c(C(=O)O)cn1c23 (stereo unspecified) [Flumequine] here?
**A.** Its percent growth inhibition is 95.6 ± 2.3%.

**Q.** Which percent growth inhibition does the source give for CO[C@@H]1[C@@H](OC(N)=O)[C@@H](O)[C@H](Oc2ccc3c(O)c(NC(=O)c4ccc(O)c(CC=C(C)C)c4)c(=O)oc3c2C)OC1(C)C [Novobiocin sodium salt] here?
**A.** Its percent growth inhibition is 98.55 ± 0.69%.

**Q.** Which percent growth inhibition does the source give for C=CC1=C(C(=O)O)N2C(=O)[C@@H](NC(=O)/C(=N\OCC(=O)O)c3csc(N)n3)[C@H]2SC1 [Cefixime] here?
**A.** Its percent growth inhibition is 97.8 ± 1.9%.

**Q.** O=C1NCN(c2ccccc2)C12CCN(CCCC(c1ccc(F)cc1)c1ccc(F)cc1)CC2 [Fluspirilen] was tested. Which percent growth inhibition did it give?
**A.** The percent growth inhibition was 96.4 ± 1.1%.

**Q.** How did the percent growth inhibition turn out when CS(=O)(=O)c1ccc([C@@H](O)[C@@H](CF)NC(=O)C(Cl)Cl)cc1 [Florfenicol] was run?
**A.** Its percent growth inhibition is 88.4 ± 7.8%.

**Q.** Which percent growth inhibition does the source give for CC(=O)OCC(=O)[C@@]1(O)CC[C@H]2[C@@H]3CCC4=CC(=O)CC[C@]4(C)[C@@]3(F)[C@@H](O)C[C@@]21C [Fludrocortisone acetate] here?
**A.** The percent growth inhibition was -6.61 ± 5%.

**Q.** CC1COc2c(N3CCN(C)CC3)c(F)cc3c(=O)c(C(=O)O)cn1c23 (stereo unspecified) [Ofloxacin] was tested. Which percent growth inhibition did it give?
**A.** The percent growth inhibition was 97.8 ± 1.4%.

**Q.** CN(C)CCCN1c2ccccc2Sc2ccc(Cl)cc21 [Chlorpromazine hydrochloride] was tested. Which percent growth inhibition did it give?
**A.** The percent growth inhibition was 2.49 ± 2.4%.

**Q.** Which percent growth inhibition does the source give for CCCCC(CC)CNC(=N)NC(=N)NCCCCCCNC(=N)NC(=N)NCC(CC)CCCC (stereo unspecified) [Alexidine dihydrochloride] here?
**A.** Its percent growth inhibition is 94.8 ± 1.6%.

**Q.** With CCn1cc(C(=O)O)c(=O)c2cc(F)c(N3CCNCC3)nc21 [Enoxacin] as the compound, how does the percent growth inhibition read?
**A.** Its percent growth inhibition is 97.72 ± 0.24%.

**Q.** How did the percent growth inhibition turn out when CN(C(=O)CN(CCO)CC(=O)N(C)C(C)(C)Cc1ccccc1)C(C)(C)Cc1ccccc1 [Oxethazaine] was run?
**A.** The percent growth inhibition was 95.6 ± 1.6%.

same assay, conditions: antibiotic (0.125x MIC): gentamicin; 7 µM

**Q.** NCC[C@H](O)C(=O)N[C@@H]1C[C@H](N)[C@@H](O[C@H]2O[C@H](CN)[C@@H](O)[C@H](O)[C@H]2O)[C@H](O)[C@H]1O[C@H]1O[C@H](CO)[C@@H](O)[C@H](N)[C@H]1O [Amikacin hydrate] was tested. Which percent growth inhibition did it give?
**A.** Its percent growth inhibition is 30.1 ± 9.4%.

**Q.** For COC(=O)N/N=C/c1c[n+]([O-])c2ccccc2[n+]1[O-] [Carbadox], which percent growth inhibition is on record?
**A.** The percent growth inhibition was 15.7 ± 0.29%.

**Q.** How did the percent growth inhibition turn out when C=CC1=C(C(=O)O)N2C(=O)[C@@H](NC(=O)/C(=N\OCC(=O)O)c3csc(N)n3)[C@H]2SC1 [Cefixime] was run?
**A.** Its percent growth inhibition is 29.8 ± 2%.

**Q.** With CC1COc2c(N3CCN(C)CC3)c(F)cc3c(=O)c(C(=O)O)cn1c23 (stereo unspecified) [Ofloxacin] as the compound, how does the percent growth inhibition read?
**A.** Its percent growth inhibition is 99.97 ± 0.11%.

**Q.** With CO/N=C(\C(=O)N[C@@H]1C(=O)N2C(C(=O)O)=C(C[N+]3(C)CCCC3)CS[C@H]12)c1csc(N)n1 [Cefepime hydrochloride] as the compound, how does the percent growth inhibition read?
**A.** The percent growth inhibition was 37.1 ± 3.7%.

**Q.** With CCCCC(CC)CNC(=N)NC(=N)NCCCCCCNC(=N)NC(=N)NCC(CC)CCCC (stereo unspecified) [Alexidine dihydrochloride] as the compound, how does the percent growth inhibition read?
**A.** The percent growth inhibition was 99.857 ± 0.088%.

**Q.** CCn1cc(C(=O)O)c(=O)c2cc(F)c(N3CCNCC3)nc21 [Enoxacin] was tested. Which percent growth inhibition did it give?
**A.** The percent growth inhibition was -1.06 ± 6.9%.

same assay, conditions: antibiotic (0.125x MIC): gentamicin; 20 µM

**Q.** For NCC[C@H](O)C(=O)N[C@@H]1C[C@H](N)[C@@H](O[C@H]2O[C@H](CN)[C@@H](O)[C@H](O)[C@H]2O)[C@H](O)[C@H]1O[C@H]1O[C@H](CO)[C@@H](O)[C@H](N)[C@H]1O [Amikacin hydrate], which percent growth inhibition is on record?
**A.** Its percent growth inhibition is 99.83 ± 0.21%.

**Q.** Which percent growth inhibition does the source give for C=CC1=C(C(=O)O)N2C(=O)[C@@H](NC(=O)/C(=N\OCC(=O)O)c3csc(N)n3)[C@H]2SC1 [Cefixime] here?
**A.** Its percent growth inhibition is 97.5 ± 3.4%.

**Q.** How did the percent growth inhibition turn out when CC1COc2c(N3CCN(C)CC3)c(F)cc3c(=O)c(C(=O)O)cn1c23 (stereo unspecified) [Ofloxacin] was run?
**A.** Its percent growth inhibition is 99.953 ± 0.055%.

**Q.** How did the percent growth inhibition turn out when CCCCC(CC)CNC(=N)NC(=N)NCCCCCCNC(=N)NC(=N)NCC(CC)CCCC (stereo unspecified) [Alexidine dihydrochloride] was run?
**A.** The percent growth inhibition was 99.929 ± 0.046%.

**Q.** Which percent growth inhibition does the source give for Nc1nc(/C(=C/CC(=O)O)C(=O)N[C@@H]2C(=O)N3C(C(=O)O)=CCS[C@H]23)cs1 [Ceftibuten] here?
**A.** The percent growth inhibition was 99.37 ± 0.26%.

same assay, conditions: antibiotic (0.125x MIC): meropenem; 20 µM

**Q.** NCC[C@H](O)C(=O)N[C@@H]1C[C@H](N)[C@@H](O[C@H]2O[C@H](CN)[C@@H](O)[C@H](O)[C@H]2O)[C@H](O)[C@H]1O[C@H]1O[C@H](CO)[C@@H](O)[C@H](N)[C@H]1O [Amikacin hydrate] was tested. Which percent growth inhibition did it give?
**A.** The percent growth inhibition was 99.71 ± 0.1%.

**Q.** With CC1COc2c(N3CCN(C)CC3)c(F)cc3c(=O)c(C(=O)O)cn1c23 (stereo unspecified) [Ofloxacin] as the compound, how does the percent growth inhibition read?
**A.** Its percent growth inhibition is 99.92 ± 0.12%.

**Q.** Which percent growth inhibition does the source give for CCCCC(CC)CNC(=N)NC(=N)NCCCCCCNC(=N)NC(=N)NCC(CC)CCCC (stereo unspecified) [Alexidine dihydrochloride] here?
**A.** The percent growth inhibition was 100.04 ± 0.0019%.

**Q.** Nc1nc(/C(=C/CC(=O)O)C(=O)N[C@@H]2C(=O)N3C(C(=O)O)=CCS[C@H]23)cs1 [Ceftibuten] was tested. Which percent growth inhibition did it give?
**A.** Its percent growth inhibition is 94.5 ± 4.1%.

test system: Klebsiella pneumoniae NCTC-13439; assay: as above; settings: antibiotic (0.125x MIC): ciprofloxacin; 7 µM

**Q.** With Cc1c(F)c(N2CCNC(C)C2)cc2c1c(=O)c(C(=O)O)cn2C1CC1 (stereo unspecified) [Grepafloxacin] as the compound, how does the percent growth inhibition read?
**A.** Its percent growth inhibition is 18.9 ± 3.6%.

**Q.** N=C(NCCCCCCNC(=N)NC(=N)Nc1ccc(Cl)cc1)NC(=N)Nc1ccc(Cl)cc1 [Chlorhexidine] was tested. Which percent growth inhibition did it give?
**A.** Its percent growth inhibition is 38.3 ± 1.2%.

**Q.** Which percent growth inhibition does the source give for NC1CCN(c2nc3c(cc2F)c(=O)c(C(=O)O)cn3-c2ccc(F)cc2F)C1 (stereo unspecified) [Tosufloxacin hydrochloride] here?
**A.** Its percent growth inhibition is 88.1 ± 8.8%.

**Q.** Cc1nc2n(c(=O)c1CCN1CCC(c3noc4cc(F)ccc34)CC1)CCCC2 [Risperidone] was tested. Which percent growth inhibition did it give?
**A.** Its percent growth inhibition is 15.5 ± 4.5%.

**Q.** For NC1CCN(c2c(F)cc3c(=O)c(C(=O)O)cn(C4CC4)c3c2Cl)C1 (stereo unspecified) [Clinafloxacin], which percent growth inhibition is on record?
**A.** The percent growth inhibition was 13.8 ± 8.5%.

**Q.** CCN1CCN(c2cc3c(cc2F)c(=O)c(C(=O)O)cn3C2CC2)CC1 [Enrofloxacin] was tested. Which percent growth inhibition did it give?
**A.** The percent growth inhibition was 7.59 ± 7.8%.

**Q.** For NC(=O)N/N=C/c1ccc([N+](=O)[O-])o1 [Nitrofural], which percent growth inhibition is on record?
**A.** Its percent growth inhibition is 10.1 ± 18%.

**Q.** For O=C(OCC(O)CO)c1ccccc1Nc1ccnc2cc(Cl)ccc12 (stereo unspecified) [Glafenine hydrochloride], which percent growth inhibition is on record?
**A.** Its percent growth inhibition is 6.41 ± 16%.

**Q.** For CC(=O)CCCCn1c(=O)c2c(ncn2C)n(C)c1=O [Pentoxifylline], which percent growth inhibition is on record?
**A.** The percent growth inhibition was 2.24 ± 1.5%.

**Q.** C#C[C@]1(OC(C)=O)CC[C@H]2[C@@H]3CCC4=CC(=NO)CC[C@@H]4[C@H]3CC[C@@]21CC (mixture of isomers) [Norgestimate] was tested. Which percent growth inhibition did it give?
**A.** The percent growth inhibition was -7.59 ± 3.1%.

**Q.** With COc1c(N2C[C@@H]3CCCN[C@@H]3C2)c(F)cc2c(=O)c(C(=O)O)cn(C3CC3)c12 [Moxifloxacin] as the compound, how does the percent growth inhibition read?
**A.** The percent growth inhibition was 25.8 ± 7.3%.

**Q.** For COc1c(N2CCNC(C)C2)c(F)cc2c(=O)c(C(=O)O)cn(C3CC3)c12 (stereo unspecified) [Gatifloxacin], which percent growth inhibition is on record?
**A.** The percent growth inhibition was 26.2 ± 8.2%.
